The test system of one test is RXRa DBDmut IVT, anti-RXR (DBD mutation: RXRa K156A/R161A, NR concentration 90 nM). The test can be described thus: PBM binding z-score (relative to random genomic background probes); higher = stronger binding; sequences stand for … in GC…GCGATTGACAGCGTAGAATGAAGG
In outline: (§1)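 The probes on custom Agilent 4×180K protein-binding microarrays were double-stranded, with 34-nt variable regions bearing direct-repeat seeds, single-nucleotide variants, half-site ablations and random human genomic background sequences. Incubation lasted 1 h with ligand-free nuclear receptor dimers in PBS pH 7.4, 2% milk, 0.02% Triton X-100, 1 mM DTT, 0.2 mg/mL BSA and 0.4 mg/ml salmon testes DNA. Antibodies against each partner (one per run) detected bound dimers, and fluorescence scans were regression-normalized. Binding z-scores take the random background probes as reference.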
Sequence CCTCCTGGGCCACGAAAGGTCATTGATTCAGTGA came in with a PBM binding z-score of 0.0691.

For CCTTACGGGTCACAAGGTTATAGCACGACGAGCG, the PBM binding z-score amounted to 1.18.

Take GCTGCTAAGTCAACTGATGGTCAGCTAAAGCTCG: the PBM binding z-score turned out to be 0.184.

In turn, CCGACTGGGGCAAAGGGTACCATACTCAGTACGA had a PBM binding z-score of -0.546.

The sequence CCTAGTTGGTCTAGGTCACACACGCTATAGGTAC gave a PBM binding z-score of 0.925.

ATCTCTAGTTAACAAGTTCAGTGAAAGAGAGGAC showed a PBM binding z-score of 1.03.

In the case of ATTCAAAGTTCACTAGGTAACGTAAGATTCAGCT, the PBM binding z-score was 4.38.

For ACAGACAGATGATGAAGGTAACTCAGGCTATCAT, the PBM binding z-score is -0.152.

For the sequence TCTTGTTGATCAACAGGAGGTTAAGAAAGATCGA, the PBM binding z-score turned out to be 0.0758.

Take ACTAGTTGGTCAGCTGAGGTCAGACACAATTCGG: the PBM binding z-score was determined as 0.548.

Sequence ACTATTAGTTAAGACGAGGGCAACCGATAGGTTG yielded a PBM binding z-score of 0.459.

Regarding TCTGCTAGGTCAAGGATGGTCAGCTAATCTGCTA, the PBM binding z-score amounted to 0.94.

TAGCTTAGGTCATGGGCCAGTATACCACGCGAAC: the PBM binding z-score came out at 0.975.

Consider CCTTACGGGCCACTCCAGGTTATAGCATCGGAGT, for which the PBM binding z-score is -0.62.

Consider TCATATAGGTAAACAGGTCAAAGTCCGTAAGTTA, for which the PBM binding z-score was 1.54.

For AGTCAAACTTCATCTAGGTAACGTAAGATATGCT, the PBM binding z-score amounted to 0.281.

The sequence ATCTCTAGGCAAAGTTCAGTGAAAGATCGATAGA yielded a PBM binding z-score of 1.24.

As for ATGTCTAGGTAAAAGTTCAGTGAATCCCGAGGAT, the PBM binding z-score was determined as 0.508.

In turn, TCTATTAGTTAAAGGGCAACCGACGAGTCCGTTT registered a PBM binding z-score of 1.7.

In the case of CCTACTGGTCCACGAAAGGTCATTGATTCAGTGA, the PBM binding z-score worked out at 1.26.

In the case of ACTCGGAGGACAAAGGTCAGAGTTACGCCAGTGA, the PBM binding z-score was 1.63.

As for CCGAGTAGGTTATGTGGCATTCAGGCAACGGTGA, the PBM binding z-score was 0.434.

For the sequence CTCGAAAGGTCGGTCGAGGTGAGTATACGGATAA, the PBM binding z-score turned out to be 0.728.

CAAACTAGGTCACCGGAAGGACAAAGTCCGCATG: the PBM binding z-score came to 1.54.

AGAACGAGCGCAATGAGTTGATAGCACGGGTGGC yielded a PBM binding z-score of -0.213.

With TCCATTAGTTGATTAGGGCAACCGAAACAGCGGA, the PBM binding z-score was determined as 1.09.

CCGACTGGGGCAAAGGTTACTATACTCAGTACGA showed a PBM binding z-score of 0.148.

On to ACTAGCATGCCAAGTTTGGGTCACTCAAACAAAG, for which the PBM binding z-score was -0.167.

CCAAGTTGGTCAAGGTCACACACGCTATAGGTAC: the PBM binding z-score worked out at 2.86.

Regarding CGTCCAAGGTCAAGGTAAGTGAAAGAGACTCGAA, the PBM binding z-score turned out to be 3.26.

ATCTCTAGGTAACAAGTTCAGGGAAAGAGAGGAC showed a PBM binding z-score of 1.06.

The sequence CCGACTGCGGCAAAGGTTACCATACTCAGTACGA came in with a PBM binding z-score of 0.531.

On to AGAATGACGTTATACGTAGATCAGGGAAGAAAGT, for which the PBM binding z-score was -0.541.

For the sequence TCTAGTTGGTCAAAGGTCACACCCTCGAAATGCG, the PBM binding z-score was 2.29.

On to GCAGACAGGTGAAACGTAGGTAACTCAGGGTGGC, for which the PBM binding z-score was -0.48.

Sequence ATCTCTATGTAACCAAGTTCAGTGAATGCCGAAC displayed a PBM binding z-score of 0.924.

For GCGGCTGGGGCAAAGCAGGTTACCATAAGGTTGG, the PBM binding z-score was -0.596.

As to ACTACTAGTTGAGACGAGGGCAACCGATAGGTTG, the PBM binding z-score was 0.00344.

The sequence CGAACTAGGTCATTAACAGGACAGTGAATAGTAA displayed a PBM binding z-score of 2.35.

As to AGAGTGAGGTTAAGATCAGGGAAACAGAATACAT, the PBM binding z-score amounted to 0.869.

The test system of the next test is RXRa homodimer (NR concentration 180 nM). The test is described as above. Put shortly: as §1
Take CCTCCTGGGCCACGAAAGGTCATTGATTCAGTGA: the PBM binding z-score turned out to be 4.89.

The sequence CCTTACGGGTCACAAGGTTATAGCACGACGAGCG came in with a PBM binding z-score of 6.05.

Turning to GCTGCTAAGTCAACTGATGGTCAGCTAAAGCTCG, the PBM binding z-score is -0.0847.

In turn, CCGACTGGGGCAAAGGGTACCATACTCAGTACGA gave a PBM binding z-score of 0.731.

In the case of CCTAGTTGGTCTAGGTCACACACGCTATAGGTAC, the PBM binding z-score was determined as 1.88.

Regarding ATCTCTAGTTAACAAGTTCAGTGAAAGAGAGGAC, the PBM binding z-score is 0.676.

With ATTCAAAGTTCACTAGGTAACGTAAGATTCAGCT, the PBM binding z-score was 3.58.

Turning to ACAGACAGATGATGAAGGTAACTCAGGCTATCAT, the PBM binding z-score is 0.225.

For the sequence TCTTGTTGATCAACAGGAGGTTAAGAAAGATCGA, the PBM binding z-score is 0.644.

The sequence ACTAGTTGGTCAGCTGAGGTCAGACACAATTCGG gave a PBM binding z-score of 2.51.

Regarding ACTATTAGTTAAGACGAGGGCAACCGATAGGTTG, the PBM binding z-score was 0.55.

On to TCTGCTAGGTCAAGGATGGTCAGCTAATCTGCTA, for which the PBM binding z-score stood at 2.6.

The sequence TAGCTTAGGTCATGGGCCAGTATACCACGCGAAC returned a PBM binding z-score of 3.74.

Consider CCTTACGGGCCACTCCAGGTTATAGCATCGGAGT, for which the PBM binding z-score is -0.0369.

For TCATATAGGTAAACAGGTCAAAGTCCGTAAGTTA, the PBM binding z-score was 3.59.

AGTCAAACTTCATCTAGGTAACGTAAGATATGCT displayed a PBM binding z-score of 0.109.

For the sequence ATCTCTAGGCAAAGTTCAGTGAAAGATCGATAGA, the PBM binding z-score worked out at 1.06.

Turning to ATGTCTAGGTAAAAGTTCAGTGAATCCCGAGGAT, the PBM binding z-score amounted to 1.57.

Regarding TCTATTAGTTAAAGGGCAACCGACGAGTCCGTTT, the PBM binding z-score is 1.28.

As for CCTACTGGTCCACGAAAGGTCATTGATTCAGTGA, the PBM binding z-score was 5.49.

Turning to ACTCGGAGGACAAAGGTCAGAGTTACGCCAGTGA, the PBM binding z-score is 4.97.

CCGAGTAGGTTATGTGGCATTCAGGCAACGGTGA had a PBM binding z-score of 0.208.

As for CTCGAAAGGTCGGTCGAGGTGAGTATACGGATAA, the PBM binding z-score was determined as 2.47.

In turn, CAAACTAGGTCACCGGAAGGACAAAGTCCGCATG gave a PBM binding z-score of 3.82.

In turn, AGAACGAGCGCAATGAGTTGATAGCACGGGTGGC returned a PBM binding z-score of -0.0749.

Regarding TCCATTAGTTGATTAGGGCAACCGAAACAGCGGA, the PBM binding z-score amounted to 0.491.

In the case of CCGACTGGGGCAAAGGTTACTATACTCAGTACGA, the PBM binding z-score came out at 2.8.

Regarding ACTAGCATGCCAAGTTTGGGTCACTCAAACAAAG, the PBM binding z-score turned out to be 0.674.

Sequence CCAAGTTGGTCAAGGTCACACACGCTATAGGTAC returned a PBM binding z-score of 5.31.

As for CGTCCAAGGTCAAGGTAAGTGAAAGAGACTCGAA, the PBM binding z-score amounted to 5.48.

ATCTCTAGGTAACAAGTTCAGGGAAAGAGAGGAC: the PBM binding z-score was 1.23.

CCGACTGCGGCAAAGGTTACCATACTCAGTACGA yielded a PBM binding z-score of 2.46.

AGAATGACGTTATACGTAGATCAGGGAAGAAAGT had a PBM binding z-score of -0.108.

On to TCTAGTTGGTCAAAGGTCACACCCTCGAAATGCG, for which the PBM binding z-score was determined as 8.03.

With GCAGACAGGTGAAACGTAGGTAACTCAGGGTGGC, the PBM binding z-score amounted to 0.858.

Sequence ATCTCTATGTAACCAAGTTCAGTGAATGCCGAAC returned a PBM binding z-score of 0.314.

Consider GCGGCTGGGGCAAAGCAGGTTACCATAAGGTTGG, for which the PBM binding z-score was 0.116.

On to ACTACTAGTTGAGACGAGGGCAACCGATAGGTTG, for which the PBM binding z-score came out at 0.506.

In the case of CGAACTAGGTCATTAACAGGACAGTGAATAGTAA, the PBM binding z-score is 2.29.

For the sequence AGAGTGAGGTTAAGATCAGGGAAACAGAATACAT, the PBM binding z-score was determined as 2.52.

Values taken from the supplement of paper PMC6555819.
